{"source": "PubChem BioAssay (NCI)", "note": "This is part of a sample that, as a whole, favours compounds with a hit. Of some 83,000 tested, about 20% had one in any assay.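 96-well plates, one dose, 48 hours. Percent growth reported; active if below 10.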 Unmarked numbers belong to inactive results. Active and inactive are the calls of the source.", "data": [{"system": "RPMI-8226 leukemia", "experiment": "NCI-60 one-dose screen, 48 h (100 = growth as untreated, 0 = no growth, -100 = all killed)", "conditions": "10 µM", "procedure": "Growth inhibition of the RPMI-8226 human tumor cell line is measured as a screen for anti-cancer activity. Cells are grown in 96 well plates and exposed to the test compound for 48 hours. Compounds are tested at a single concentration, which is 10^-5 M for most compounds. The reported endpoint is percent growth (GI% or GIPRCNT), where numbers from 0 - 100% represent growth inhibition, and numbers from -100% - 0 represent cell death. For example, a value of 40 represents 60% growth inhibition. A value of 0 means no net growth occurred over the course of the experiment. A value of -40 indicates 40% of cells at the beginning of the experiment died by the end of the experiment. A value of -100 means all cells are dead at the end of the experiment.\nNCI-60 Human Tumor Cell Lines Screen was performed using the standard one-dose NCI protocol, which is described in more detail at https://dtp.cancer.gov/discovery_development/nci-60/default.htm.\nCompounds with GIPRCNT values below 10 were considered active. Activity score was based on GIPRCNT using the following formula: […]\nScore is 0 for GIPRCNT values of 100 or above, 50 for GIPRCNT values of 0, and 100 for GIPRCNT values of -100.", "values": [{"smiles": "Oc1ccc(N=Nc2ccc(Br)cc2)c(O)c1", "growth": "-37.3% (active)"}, {"smiles": "O=C(NCCNC(=O)c1ccc(Cl)cc1Cl)c1ccc(Cl)cc1Cl", "growth": "97.8%"}, {"smiles": "CCCCC/C=N/Nc1nc(C)cc(=O)[nH]1", "growth": "119%"}, {"smiles": "N#CCCc1ccc(O)cc1", "growth": "102%"}, {"smiles": "CCOC(=O)C(O)C(O)C(=O)OCC", "note": "(stereo not given)", "growth": "110%"}, {"smiles": "O=C(CCl)N1CCN(C/C=C/c2ccccc2)CC1", "growth": "90.5%"}, {"smiles": "CCCCCCCCCCCCCC(=O)Oc1ccc[nH]c1=O", "growth": "95.7%"}, {"smiles": "O=c1[nH]n(-c2ccccc2)c(=O)cc1Cl", "growth": "97.5%"}, {"smiles": "O=[N+]([O-])c1ccc(/C=C/C=C/c2ccccc2)c(Cl)c1", "growth": "87.6%"}, {"smiles": "Cc1ccc(C(=O)c2ccccc2)c(C)c1", "growth": "98%"}, {"smiles": "COc1ccc(-c2cc(-c3cc(-c4ccc(OC)cc4)nc(N)n3)nc(N)n2)cc1", "growth": "99.5%"}, {"smiles": "COc1ccc(C2(O)CCCCC2)cc1", "growth": "95.6%"}, {"smiles": "Cc1nc2ccccc2c(C(=O)O)c1O", "growth": "179%"}, {"smiles": "Cc1ccc(C)n1-c1ccsc1C(=O)NNC(=O)CCl", "growth": "84.4%"}, {"smiles": "Nc1nc(N)c2cc(S(=O)(=O)c3cccc(C(F)(F)F)c3)ccc2n1", "growth": "63.1%"}, {"smiles": "CC1(C)OC(=O)C(c2ccsc2)C(=O)O1", "growth": "103%"}, {"smiles": "CCOC(=O)CSc1c([N+](=O)[O-])ncn1C", "growth": "99.7%"}, {"smiles": "OC1CCCc2ccccc21", "note": "(stereo not given)", "growth": "104%"}, {"smiles": "CC(=Nc1ccccc1)C1=C(O)C(Cc2cccc(F)c2)NC1=O", "note": "(stereo not given)", "growth": "9.85% (active)"}, {"smiles": "COc1ccccc1N=Nc1c(O)ccc2cc(S(=O)(=O)O)ccc12", "growth": "99.6%"}, {"smiles": "CC(C)(C)c1cc(O)c(C(C)(C)C)cc1O", "growth": "54.1%"}, {"smiles": "COC(=O)c1cccnc1", "growth": "106%"}, {"smiles": "COC(=O)/C=C/C(=O)NC(N)=O", "growth": "103%"}, {"smiles": "CCOC(=O)c1coc(C(=O)OCC)c1C(=O)OCC", "growth": "126%"}, {"smiles": "CC(C)C1CCCCC1O", "note": "(stereo not given)", "growth": "105%"}, {"smiles": "O=C(NCc1ccco1)Nc1c(Cl)cc(Cl)cc1Cl", "growth": "100%"}, {"smiles": "Cc1cc(C)c(N)c(S(=O)(=O)O)c1", "growth": "92.4%"}, {"smiles": "CCc1nn(Cc2ccccc2)c2nc(C)c(CCc3ccccc3)c(Cl)c12", "growth": "72%"}, {"smiles": "C/C(=N/NC(N)=O)c1ccco1", "growth": "118%"}, {"smiles": "O=C(O)C(Cc1ccccc1)C(=O)O", "growth": "109%"}, {"smiles": "CC(=O)c1ccc2c(ccc3ccccc32)c1", "growth": "101%"}, {"smiles": "CC(C)(C)n1nc(C2CC2)c(Br)c1NC(=O)c1ccccc1F", "growth": "96.7%"}, {"smiles": "CCOc1ccc(I)cc1", "growth": "131%"}, {"smiles": "CCc1ccc(/C(C#N)=C/C=C/c2ccccc2)cc1", "growth": "3.92% (active)"}, {"smiles": "CCOC(=O)c1cc(/C=C/c2cccc(Cl)c2)on1", "growth": "4.16% (active)"}, {"smiles": "Sc1ccc(Nc2c3ccccc3nc3ccccc23)cc1", "growth": "44.2%"}, {"smiles": "Cc1ccccc1C1N=C2Oc3ccccc3C=C2C(=O)N1", "note": "(stereo not given)", "growth": "95.4%"}, {"smiles": "O=c1cc(-c2ccccc2)oc2c1ccc1ccccc12", "growth": "77.8%"}, {"smiles": "O=C(O)C(c1ccccc1)C(O)c1ccccc1", "note": "(stereo not given)", "growth": "101%"}, {"smiles": "CC(C)OC(C(=O)O)c1ccccc1", "note": "(stereo not given)", "growth": "105%"}]}]}
